Measured values taken from PubChem BioAssay AID624330 (Southern Research Specialized Biocontainment Screening …, 2012).
The campaign covered roughly 340,000 compounds. About 2,100 (0.62%) were called active.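 How the source made its calls: active means first-screen hits whose inhibition reached a set limit at any dose in the follow-up dose series; inconclusive means inhibition above the set first-screen limit but never retested; inactive means the rest.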 Only a sample is shown. Entries with a potency or affinity are not part of this list.

target: Rac GTPase-activating protein 1 (Homo sapiens) (UniProt Q9H0H5); experiment: MgcRacGAP GTPase-activating activity inhibitors, confirmation, biochemical, ADP Hunter fluorescence, primary and confirmatory (AID 624330); details: MgcRacGAP-stimulated Rac1 GTP hydrolysis, at 30 µM, stronger effect = higher value, GST-tagged Rac1 F28L mutant substrate;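 further: fluorescence reports GDP produced by GAP-driven GTP hydrolysis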
Sequence (Q9H0H5 whole entry, looked up): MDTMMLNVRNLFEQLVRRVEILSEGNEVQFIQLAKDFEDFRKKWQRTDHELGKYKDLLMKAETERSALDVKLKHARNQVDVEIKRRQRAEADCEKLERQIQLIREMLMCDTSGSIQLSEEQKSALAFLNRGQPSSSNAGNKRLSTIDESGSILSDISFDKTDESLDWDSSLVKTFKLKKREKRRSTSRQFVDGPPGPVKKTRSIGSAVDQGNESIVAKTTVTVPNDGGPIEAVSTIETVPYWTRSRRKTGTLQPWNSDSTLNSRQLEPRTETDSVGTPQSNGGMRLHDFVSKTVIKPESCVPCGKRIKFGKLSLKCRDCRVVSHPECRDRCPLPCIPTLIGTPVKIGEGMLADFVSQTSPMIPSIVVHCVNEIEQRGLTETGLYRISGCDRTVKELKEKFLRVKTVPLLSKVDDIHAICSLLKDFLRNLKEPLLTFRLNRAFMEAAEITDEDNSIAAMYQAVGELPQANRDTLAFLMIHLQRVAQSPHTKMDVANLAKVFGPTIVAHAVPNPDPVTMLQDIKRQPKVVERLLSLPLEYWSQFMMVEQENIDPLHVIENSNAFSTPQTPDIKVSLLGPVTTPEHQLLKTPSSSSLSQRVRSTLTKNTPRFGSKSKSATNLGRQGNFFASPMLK

inhibition, inactive:
O=C(NCc1ccc(Cl)cc1)c1ccncc1 6.54%
O=C(COn1nnc2ccc(S(=O)(=O)N3CCOCC3)cc21)NCc1cccc(Cl)c1 13.7%
COc1cc(Cc2cc(OC)c(O)c(OC)c2)cc(OC)c1O 6.74%
COc1cc(C(=O)C(=O)c2cc(OC)c(O)c(OC)c2)cc(OC)c1O 7.13%
Cc1ccc(S(=O)(=O)N2CCOCC2)cc1C(=O)Nc1nc(-c2ccccn2)cs1 13.7%
CCOc1cc(NC(=O)c2ccccc2OC)c(OCC)cc1NC(=O)c1ccccc1 -3.11%
CCOc1ccc(S(=O)(=O)N2CCN(CC)CC2)cc1NC(=O)c1ccccc1F 0.51%
CCn1c(C)cc(/C=C2/SC(=O)N(CC(=O)N3CCCC3)C2=O)c1C 8.19%
Cn1cnc2c1c(=O)n(Cc1cccc(Br)c1)c(=O)n2C 0.32%
COc1c2ccoc2cc2oc(C)cc(=O)c12 6.29%
O=c1cc(-c2ccccc2)oc2cc(O)c(O)c(O)c12 -59.8%
COc1cc2c(cc1OC)CN(CC(=O)Nc1ccccc1C(=O)NC1CC1)CC2 -6.05%
CCOC(=O)c1sc(N2C(=O)C(O)=C(C(=O)c3ccco3)C2c2ccc(C)o2)nc1C (centres undefined) 12.2%
CN=C1S/C(=C\c2ccc(Cl)cc2)C(=O)N1C 3.04%
CN=C1S/C(=C\c2ccc(SC)cc2)C(=O)N1C 7.27%
O=C1COc2ccc(C(=O)COC(=O)Cc3ccc(Cl)cc3)cc2N1 9.6%
COc1ccccc1C1NC(c2ccccc2OC)C(C)C(=O)C1C (centres undefined) -2.35%
COc1ccc(C2NC(c3ccc(OC)c(OC)c3OC)C(C)C(=O)C2C)c(OC)c1OC (centres undefined) 1.64%
O=C(N/N=C/c1ccc(N2CCOCC2)c([N+](=O)[O-])c1)c1ccc(F)cc1 7.08%
O=C(O)c1ccccc1NS(=O)(=O)c1ccc(NN=Cc2ccc(F)cc2)c([N+](=O)[O-])c1 6.4%
CC(=O)Nc1ccc(C=NNc2ccc(S(=O)(=O)Nc3ccccc3C(=O)O)cc2[N+](=O)[O-])cc1 15.7%
CCOc1ccc(C=NNc2ccc(S(=O)(=O)Nc3ccccc3C(=O)O)cc2[N+](=O)[O-])cc1OC 10%
CCOc1ccc(C=NNc2ccc(S(=O)(=O)Nc3ccccc3C(=O)O)cc2[N+](=O)[O-])cc1 15.4%
CCOCCCNC(=O)c1cc2cc3cc(OC)ccc3nc2o1 11.9%
CCc1nc(SCC(=O)NNC(=O)c2ccc(OC)cc2)c2ccccc2n1 -0.86%
CN(Cc1ccccc1)C(=O)CCC1CCN(C(=O)c2ccccc2C(F)(F)F)CC1 -5.88%
COc1ccc(NC(=O)CS(=O)CC(=O)Nc2ccc(OC)c(OC)c2)cc1 (centres undefined) -4.61%
O=C(COC(=O)CC1CC2CCC1C2)Nc1ccc(Cl)c(S(=O)(=O)N2CCOCC2)c1 (centres undefined) 6.02%
CCN1CCN(C(=O)c2ccc(C)c(S(=O)(=O)Nc3cccc(C)c3)c2)CC1 3.11%
O=C(c1ccc(Cn2cc(Br)cn2)cc1)N1N=C(C(F)F)CC1(O)C(F)F (centres undefined) 0.1%
CCCc1nc(NCc2ccncc2)c2nnn(Cc3ccccc3F)c2n1 10.9%
COc1cc2c(cc1NC(=O)Nc1cccc(C)c1)oc1ccccc12 9.41%
COc1ccc(CNC(=O)Nc2cccc(C(F)(F)F)c2)cc1OC 6.37%
COc1cc2c(cc1NC(=O)Nc1ccccc1)oc1ccccc12 -0.72%
COc1cc2c(cc1NC(=O)Nc1ccc(C)cc1)oc1ccccc12 2.58%
COc1cccc(NC(=O)CN2C(=O)NC(C)(c3ccc(C)cc3)C2=O)c1 (centres undefined) 6.36%
COc1ccccc1Nc1nc(N)nc(CSc2nncn2C)n1 5.08%
CC(=O)c1ccc(NC(=O)CSc2nc(Nc3ccccc3)nc(N3CCOCC3)n2)cc1 8.08%
CCN(CC)c1ccc(CN2CCC(C(=O)NCc3ccc(C)cc3)CC2)cc1 36.2%
Cc1ccc(CNC(=O)C2CCCC2)cc1 6.2%
COc1ccc(CCNc2ccc(S(=O)(=O)N3CCN(C)CC3)cc2[N+](=O)[O-])cc1 1.77%
CC(/C=C1\N=C(SCc2ccccc2)SC1=O)=C\c1ccccc1 3%
C/C(=N/NC(=O)CNC(=O)/C=C/c1ccco1)c1ccc(Cl)cc1 18.5%
COc1ccc(/C(C)=N/NC(=O)CNC(=O)/C=C\c2ccco2)cc1 1.11%
COCCCN(CC(=O)Nc1ccc(N2CCOCC2)cc1)S(=O)(=O)c1ccccc1 5.72%
CCn1c(SC(C)C)nnc1-c1c[nH]c2ccccc12 7.88%
CC(C)Sc1nc2sc(-c3ccccc3)cc2c(=O)n1N 11.4%
C=CCn1c(SCC(N)=O)nnc1-c1ccccc1O 4.07%
C=CCn1c(SCC(=O)O)nnc1-c1ccccc1 -4.43%
CN(C)C(CNC(=O)C1CC(=O)N(Cc2ccccc2)C1)c1ccccc1 (centres undefined) 5.5%
CC(C)C[C@@]12C(=O)N(c3cccc(Cl)c3)C(=O)N1[C@H](c1ccc(Br)cc1)[C@@H]1C(=O)N(C(C)(C)C)C(=O)[C@@H]12 -10.5%
CCn1ccnc1CN(C)C(=O)CCc1nnc(CCCc2ccccc2)o1 -6.18%
CCCc1cc(-n2ccnc2)n2c(nc3ccccc32)c1C#N -0.61%
CCCc1cc(-n2cnc3ccccc32)n2c(nc3ccccc32)c1C#N 11%
COc1ccc(Br)c(C(=O)OCC(=O)NC2CCCCCC2)c1 8.08%
CCCCN1C(=O)C(CC(=O)NCCc2ccccn2)CC(C(=O)N2CCOCC2)=C1C (centres undefined) 11.8%
CN(c1ccc(C(=O)Nc2ccccc2C(F)(F)F)cc1)S(C)(=O)=O 5.77%
Cc1cc(C)n(C(=O)c2ccc(Cn3nc(C)c(Br)c3C)o2)n1 4.85%
Nc1c(C(=O)N2CCCCC2)sc(=S)n1-c1ccccc1 10.5%
Nc1c(C(=O)N2CCOCC2)sc(=S)n1-c1ccccc1 11.6%
NC(=O)c1ccccc1NC(=O)C1CCCO1 (centres undefined) 5.38%
C/C(O)=C(\C#N)c1nc2ccccc2[nH]1 6.3%
C/C(O)=C(/C#N)c1nc2ccccc2[nH]1 9.91%
CCc1cccc(C)c1NC(=O)CC(C)(C)CC(=O)O -15.4%
Cc1ccc(N/N=C(\C#N)C(N)=S)cc1C 14.2%
COc1ccc(CC(=O)Nc2cc(S(=O)(=O)N3CCOCC3)ccc2N2CCCC2)cc1 -0.25%
CN(C)S(=O)(=O)c1cccc(NC(=O)CCCC2CCCCC2)c1 4.27%
CCN(CC)S(=O)(=O)c1cccc(NC(=O)CN(C)C2CCCCC2)c1 -0.2%
Cc1ccc(NC(=O)CNCC2CCCCC2)cc1S(=O)(=O)N(C)C 28.9%
CCN(CC)S(=O)(=O)c1ccc(NC(=O)CNC2CCCCC2)cc1 31.5%
COc1ccc(S(=O)(=O)Nc2ccccc2C(=O)N2CCOCC2)cc1OC 3.41%
COc1ccc(CCNC(=O)C(C)SCC(=O)Nc2ccc(F)cc2)cc1 (centres undefined) 6.87%
Cc1cc([N+](=O)[O-])nn1CC(=O)Nc1nc2ccccc2s1 6.23%
COc1ccccc1C(=O)N/N=C(\C)c1ccc(NC(=O)Cc2ccccc2)cc1 7.02%
COc1ccc(/C(C)=N/NC(=O)c2ccncc2)cc1 4.26%
COc1ccc(/C(C)=N/NC(=O)Cc2c(C)nc(C)[nH]c2=O)cc1 -5.47%
COc1cc(C(=O)O)ccc1O 9.79%
COc1ccccc1OCC(=O)N/N=C(\C)c1ccc2ccccc2c1 5.4%
COc1ccc(/C(C)=N/NC(=O)c2ccncc2)cc1[N+](=O)[O-] 3.87%
COc1cccc(C(=O)N/N=C(\C)c2ccc(NC(=O)Cc3ccccc3)cc2)c1OC 10.3%
C/C(=N\NC(=O)C(O)(c1ccccc1)c1ccccc1)c1ccc(NC(=O)CCCC(=O)O)cc1 7.64%
Cc1ccccc1N1CCN(C2=NC(=O)/C(=C/c3cn[nH]c3-c3ccccc3)S2)CC1 -0.05%
CC(=O)N1c2ccc(S(=O)(=O)N3CCCCC3)cc2CC1C(=O)NCc1ccc(N(C)C)cc1 (centres undefined) 3.76%
Fc1ccc(CNC(=S)NCc2ccc(F)cc2)cc1 -6.74%
CCNC(=S)N(Cc1cccs1)Cc1cc2cc(OCC)ccc2[nH]c1=O 9.83%
COc1ccc(OCCOCCOc2ccc(C)cc2[N+](=O)[O-])cc1 4.97%
Cc1cnc(C(=O)OC(C(=O)c2c[nH]c3ccccc23)c2ccccc2)cn1 (centres undefined) 10%
C=C1/C=C(\C)C(C)(O)CC(O)CC(=O)C(O)C(O)C(C)CC(C)OC(=O)/C(C)=C/CC/C=C/C(OC)C(O)CC(C)C1 (centres undefined) 9.68%
COc1cc(CN2CCCC(CO)(Cc3ccccc3C)C2)cc2c1OCO2 (centres undefined) 1.83%
O=C(Nc1cc(Br)ccc1O)c1cc(-c2ccco2)on1 8.94%
Brc1ccc(OCCN2CCOCC2)cc1 28.6%
Brc1ccc(OCCOCCN2CCOCC2)cc1 4.13%
Clc1cccc(OCCN2CCOCC2)c1 10.7%
Brc1cccc(OCCN2CCCCC2)c1 17.4%
